Assay outcomes: PubChem, National Center for Advancing Translational Sciences (NCATS)
IP6K1 inhibitor – Primary qHTS assay for small molecule inhibitors of Inositol hexaphosphate kinase 1 (IP6K1) | IP6K1 kinase, ADP-Glo luminescence, 2 h; stronger effect = lower value | 140,000 compounds, 0.81% hits | activity change, % (series mostly up to about 58 µM) | Inositol hexakisphosphate kinase 1 (Homo sapiens), Q92551; in the data active means activity change below about -25%; further: on the % scale 0 is the no-effect control and ±100 the full control effect
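ADP-Glo luminescence measures ADP made by human IP6K1 during a 2 h RT reaction with ATP/IP6 (mix at 1.3 mM/130 uM); top library doses 57.5 and 19.1 uM final.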
KDM5B inhibitor – Primary screen for KDM5B Histone Demethylases FDH-coupled qHTS. Lysine-specific demethylase 5B (Homo sapiens), Q9UGL1. AID 1347165, 2019. Potency, µM (series often up to 57.7 µM), hits mostly inhibitors. 220,000 compounds, 2.6% hits. KDM5B demethylase, FDH-coupled NADH fluorescence (FDH is formaldehyde dehydrogenase); further: potency means the concentration at half of the fitted maximal effect; 0% is about no effect; nearly all actives have a fitted effect of over 70% in size
Target sequence (Q9UGL1 whole entry, looked up): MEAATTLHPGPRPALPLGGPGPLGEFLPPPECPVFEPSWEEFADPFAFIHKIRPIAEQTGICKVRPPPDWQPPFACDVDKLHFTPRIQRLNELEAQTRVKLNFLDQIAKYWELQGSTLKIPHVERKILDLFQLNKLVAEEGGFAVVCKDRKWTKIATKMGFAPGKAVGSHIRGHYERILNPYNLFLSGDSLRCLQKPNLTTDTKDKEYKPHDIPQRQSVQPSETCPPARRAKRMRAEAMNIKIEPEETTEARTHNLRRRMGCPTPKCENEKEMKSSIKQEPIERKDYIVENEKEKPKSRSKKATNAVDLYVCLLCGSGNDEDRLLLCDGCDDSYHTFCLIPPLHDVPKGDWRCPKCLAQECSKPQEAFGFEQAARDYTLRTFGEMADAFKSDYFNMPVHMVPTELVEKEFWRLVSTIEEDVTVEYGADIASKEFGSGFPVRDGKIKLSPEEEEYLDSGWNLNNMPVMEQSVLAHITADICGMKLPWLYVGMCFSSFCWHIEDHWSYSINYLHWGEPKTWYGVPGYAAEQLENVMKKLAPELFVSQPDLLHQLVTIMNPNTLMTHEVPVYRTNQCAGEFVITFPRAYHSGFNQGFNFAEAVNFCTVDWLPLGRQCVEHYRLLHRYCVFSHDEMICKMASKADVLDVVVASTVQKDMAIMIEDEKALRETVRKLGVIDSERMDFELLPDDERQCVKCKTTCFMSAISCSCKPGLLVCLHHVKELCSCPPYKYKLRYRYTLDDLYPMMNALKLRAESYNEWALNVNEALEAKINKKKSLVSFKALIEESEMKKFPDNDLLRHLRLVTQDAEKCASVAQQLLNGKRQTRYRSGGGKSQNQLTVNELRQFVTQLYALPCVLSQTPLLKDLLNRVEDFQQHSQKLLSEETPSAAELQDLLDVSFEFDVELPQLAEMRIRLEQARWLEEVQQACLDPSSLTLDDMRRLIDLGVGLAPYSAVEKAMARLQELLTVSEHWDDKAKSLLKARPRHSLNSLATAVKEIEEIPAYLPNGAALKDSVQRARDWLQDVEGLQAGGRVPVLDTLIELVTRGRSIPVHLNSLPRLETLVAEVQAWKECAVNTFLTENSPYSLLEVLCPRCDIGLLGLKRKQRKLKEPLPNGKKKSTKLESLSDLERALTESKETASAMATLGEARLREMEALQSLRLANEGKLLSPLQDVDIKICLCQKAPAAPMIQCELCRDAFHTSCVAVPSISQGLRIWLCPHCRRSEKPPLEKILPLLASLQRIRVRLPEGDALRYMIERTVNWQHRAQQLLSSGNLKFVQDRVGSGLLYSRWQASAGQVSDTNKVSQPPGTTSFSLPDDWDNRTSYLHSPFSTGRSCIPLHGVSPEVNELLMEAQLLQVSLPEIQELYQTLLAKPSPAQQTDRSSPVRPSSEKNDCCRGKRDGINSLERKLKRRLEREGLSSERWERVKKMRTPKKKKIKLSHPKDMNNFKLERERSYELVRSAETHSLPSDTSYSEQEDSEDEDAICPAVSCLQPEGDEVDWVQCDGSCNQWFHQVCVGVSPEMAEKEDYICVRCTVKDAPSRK
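qHTS format, multiple compound concentrations. Buffer 50 mM HEPES pH 7.5/0.01% Tween-20; 200 nM KDM5BΔAP final; 10 min compound preincubation; substrate-mix levels 12.5 µM peptide, 25 µM α-KG, 0.25 mM NAD⁺; 30 min RT; ΔRFU.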
IP6K1 conf – Confirmatory qHTS assay for small molecule inhibitors of Inositol hexaphosphate kinase 1 (IP6K1); shares compounds with IP6K1 inhibitor; recombinant IP6K1 kinase, ADP-Glo luminescence, 2 h; Potency, µM (highest dose often 49 µM), inactives show top-dose activity change, negative = inhibition, actives largely listed as inhibitors; 1,200 compounds, 13% hits; AID 1645852, 2021; further: potency means the concentration at half of the fitted maximal effect; on the % scale 0 is the no-effect control and ±100 the full control effect; nearly all actives have a fitted effect of over 65% in size
* hit, by the source's call; [ ] = dose if it differs, or a comment. Hits are enriched below; roughly 2.7% of the tested compounds scored in any of these assays. Unless noted, the call rests on the fitted dose curve; in most records, active means well fitted inhibition curve with a large enough effect; inconclusive means small, poorly fitted or top-dose-only effect; inactive means no such curve, though single readings can be large or run the other way.

Screening CCc1noc(-c2cccn3c(CNC(=O)c4cccc(N(C)C)c4)nnc23)n1 returned IP6K1 inhibitor 9 and KDM5B inhibitor inactive.
For CN(C)C[C@@H]1CN(S(C)(=O)=O)C[C@H]1NC(=O)c1ccc2nc[nH]c2c1 the results were IP6K1 inhibitor 1 and KDM5B inhibitor inactive.
For CC(C)(N)C(=O)NCc1nc(-c2cccc(F)c2)c(-c2ccccn2)[nH]1 the results were IP6K1 inhibitor -7 and KDM5B inhibitor inactive.
Screening CCn1c(C(=O)N(C2CC2)C2CC2)cc2c3c(ncn3C)c(Nc3cc(C)n(C)n3)nc21 returned IP6K1 inhibitor -7 and IP6K1 conf -2%.
`COc1ccc(-c2cc(N3CCCC(NC(=O)c4ccc(C)cc4C)C3)n[nH]2)cc1` (stereo not given) gave IP6K1 inhibitor 0 and KDM5B inhibitor inactive.
O=C(CNC(=O)c1cccc(-c2ccc(C(F)(F)F)cc2)c1)NCCC1CCCCC1 was read as IP6K1 inhibitor 9.
CCc1ccc(CNC(=O)C2CCCN(S(=O)(=O)c3ccc4c(ccn4C)c3)C2)cc1 (stereo not given) was read as IP6K1 inhibitor -26*, KDM5B inhibitor inactive and IP6K1 conf -4%.
For Nn1c(SCc2cccc(S(=O)(=O)N3CCOCC3)c2)nnc1-c1ccc(Cl)cc1 the results were KDM5B inhibitor inactive.
For O=C(O)CC1(O)C(=O)Nc2ccccc21 (stereo not given) the results were IP6K1 inhibitor -31* and IP6K1 conf inconclusive.
Screening O=C(Nc1nc2cccc(-c3ccc(CN4CCS(=O)(=O)CC4)cc3)n2n1)C1CC1 returned IP6K1 inhibitor -9 and IP6K1 conf 39%.
For COc1ccccc1N1CCN(CC(=O)Nc2ccc(C)cc2Cl)CC1 the results were KDM5B inhibitor inactive.
CCOc1ccc(CN(CCc2ccc3c(c2)OCO3)Cc2cc(OC)c(OC)cc2OC)cc1 was read as IP6K1 inhibitor -30*, KDM5B inhibitor inconclusive and IP6K1 conf 51%.
Screening CN(C)C(=O)c1cc(-c2ccc(S(C)(=O)=O)cc2)nc2c1cnn2C returned IP6K1 inhibitor 5 and KDM5B inhibitor inconclusive.
For Cc1nc(/C=C/C(=O)N2CCN(c3cccc(C(F)(F)F)c3)CC2)cs1 the results were KDM5B inhibitor inactive.
For CCOC(=O)[C@@H]1CN(C(=O)c2ccccc2OCC)[C@H]2c3ccc(OC)cc3O[C@@H]12 the results were IP6K1 inhibitor 7.
Screening COc1cccc(-c2c(C(=O)NCc3cccc(Cl)c3)nc3sccn23)c1 returned IP6K1 inhibitor 8.
Screening Cc1ccc(NC(=O)Nc2ccc(C)n(CC(=O)Nc3ccc(C)cc3C)c2=O)cc1 returned IP6K1 inhibitor -6 and KDM5B inhibitor inactive.
Screening Cc1ccccc1CN1CCN(c2oc(C3CC3)nc2C#N)CC1 returned KDM5B inhibitor inactive.
Screening CN(C)Cc1nnc(C2CC(NC(=O)c3ccc4nccn4c3)C2)n1C (stereo not given) returned IP6K1 inhibitor 9 and KDM5B inhibitor inconclusive.
For COc1ccc(C(=O)N[C@@H]2CN(Cc3ccccc3)C[C@H]2CN(C)C)cc1F the results were IP6K1 inhibitor -6.
Screening Cc1cccc(Nc2c3c(nc4nncn24)CCC3)c1C returned IP6K1 inhibitor -27*, KDM5B inhibitor inactive and IP6K1 conf -3%.
For CCN1CC(C(=O)N2CCCC(c3ccccc3)(c3ccccc3)C2)CC1=O (stereo not given) the results were IP6K1 inhibitor -34*, KDM5B inhibitor inactive and IP6K1 conf -12%.
`CC(C)COc1ccc(C(=O)Nc2ccc(N3CCN(S(C)(=O)=O)CC3)cc2)cc1` gave KDM5B inhibitor inactive.
For Cn1nnnc1Sc1ncnc2scc(-c3ccc(Cl)cc3)c12 the results were IP6K1 conf 1%.
COc1ccc(CN2C[C@H]3CN(Cc4cnn(C)c4)CCN3C2=O)cc1 was read as IP6K1 inhibitor -30*, KDM5B inhibitor inconclusive and IP6K1 conf inconclusive.
Screening COc1ccc(-c2nc3c(c(SCC(=O)Nc4cccc(O)c4)n2)Cc2c(CO)cnc(C)c2O3)cc1 returned IP6K1 inhibitor -29*, KDM5B inhibitor inconclusive and IP6K1 conf -3%.
For Cc1ccccc1Cc1c(C)nc2c(-c3ccccc3)c(C)[nH]n2c1=O the results were IP6K1 inhibitor -19 and KDM5B inhibitor inconclusive.
Cc1ccc(-c2csc3ncnc(Sc4nnc(C)s4)c23)cc1 was read as KDM5B inhibitor inactive.
`CC(C(=O)N1CCNC1=O)N(C)Cc1ccc(Cl)cc1` (stereo not given) gave KDM5B inhibitor inactive.
Screening CCCC(=O)Nc1cccc(NC(=O)c2ccc(C)c(C)c2)c1 returned KDM5B inhibitor inactive.
For COc1ccccc1-c1ccc(C(=O)N2CCC(NC(=O)Cc3cccc(Cl)c3)CC2)cc1 the results were IP6K1 inhibitor 10.
CNc1ccc(-c2noc([C@@H]3CCCN3Cc3ccccn3)n2)cn1 was read as IP6K1 inhibitor -9 and KDM5B inhibitor inconclusive.
CCOC(=O)c1ccc(NC(=O)c2cc(=O)c3ccc(C)c(C)c3o2)cc1 was read as IP6K1 inhibitor -25*, KDM5B inhibitor inactive and IP6K1 conf 2%.
N#Cc1cccnc1-c1ccc(C(=O)N2CCC(NC(=O)c3cccc(Cl)c3)CC2)cc1 was read as IP6K1 inhibitor -2.
CCCCCCCCCCCCCCCCC(C(=O)O)C(O)(CC(=O)O)C(=O)O (stereo not given) was read as IP6K1 inhibitor -78* and IP6K1 conf 23µM*.
Screening Cc1ccccc1C(=O)N1CCC(N2C(=O)c3c(c(C)nn3-c3ccccc3)C2C(C)C)CC1 (stereo not given) returned IP6K1 inhibitor 11.
O=C(NCc1ccc(N2CCOCC2)cc1)c1cccnc1N1CC2CC(C1)[C@H]1CCCC(=O)N1C2 (stereo not given in full) was read as IP6K1 inhibitor -1 and KDM5B inhibitor inconclusive.
Cc1nn(-c2ccccc2)c2c1C(C(C)C)N(C1CCCN(C(=O)Cc3ccc(F)cc3)C1)C2=O (stereo not given) was read as IP6K1 inhibitor -2.
`COc1ccccc1-c1cccc(COc2ccc3c(cnn3CC[S+](C)(=O)[O-])c2)c1` gave IP6K1 inhibitor 5 and KDM5B inhibitor inconclusive.
CCCCc1nn(CC(=O)NCC2Cc3ccccc3CN2C)c(=O)n1CC (stereo not given) was read as IP6K1 inhibitor -30*, KDM5B inhibitor inconclusive and IP6K1 conf -7%.
Screening COc1cccc([S+](=O)([O-])N2CCC(N3C(=O)c4c(c(C)nn4-c4ccccc4)C3C3CC3)C2)c1 (stereo not given) returned IP6K1 inhibitor -8.
Cc1ccccc1-c1nc(NCc2cccs2)c2ccccc2n1 was read as IP6K1 conf -2%.
`CN(C)c1cc(=O)c2ccnc(N3CCN(c4ccccn4)CC3)c2o1` gave IP6K1 inhibitor -27*, KDM5B inhibitor inactive and IP6K1 conf inconclusive.
For Cc1nn(-c2ccccc2)c(C)c1CN(C)S(=O)(=O)c1ccc(F)cc1 the results were KDM5B inhibitor inactive.
`COc1ccc(Nc2ncnc3sc4c(c23)CCCC4)cc1` gave IP6K1 inhibitor -18 and KDM5B inhibitor inconclusive.
